# In the library only some 3.3% were active in any assay of this set; here they are far more common.
# Vaccinia Venus – qHTS for Stage-Specific Inhibitors of Vaccinia Orthopoxvirus: Venus Reporter Primary qHTS. Potency, µM (highest dose often 36.5 µM), without a hit: at the highest dose activity change, negative = inhibition, most hits filed as inhibitors. Vaccinia virus Venus reporter expression, fluorescence. hit rate 0.46% among 330,000. AID 720580, 2013; calls by dose curve; tested in A549 cells; also: nearly all actives have a fitted effect of over 30% in size
# HCV inhibitor – qHTS Assay for Inhibitors of Hepatitis C Virus (HCV). AID 651820, 2012. Potency, µM (titrated, usually from 41.8 µM), for the others: at the top dose activity change, negative = inhibition, actives largely listed as inhibitors. Huh7.5.1 HCVcc-Cre infection, luciferase reporter, 44 h. hit rate 3.4% among 340,000; active = well fitted inhibition curve with a large enough effect; inconclusive = small, poorly fitted or top-dose-only effect, or another doubt; inactive = no such curve, though single readings can be large or run the other way
#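 Compounds are dispensed onto cells plated 4 h earlier at 1,000 per well, with HCVcc-Cre virus (about 0.5 moi) added next. Following 44 h of culture, luminescent signal is measured for 15 sec after 15 min with substrate at room temperature.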
# VACV mCherry inh – qHTS for Stage-Specific Inhibitors of Vaccinia Orthopoxvirus: mCherry Reporter Primary qHTS; Vaccinia virus mCherry reporter infection, fluorescence; Potency, µM (titrated, usually from 36.5 µM), for inactives: at the highest dose activity change, negative = inhibition, usual class: inhibitors; hit rate 0.63% among 310,000; calls by dose curve; tested in A549 cells; also: nearly all actives have a fitted effect of over 35% in size
# * = called active by the depositor; i = inactive; u = inconclusive; x = no result shown; [ ] = dose if it differs, or a comment. % is scaled to controls: 0 for no effect and ±100 for the full control effect; potency is read from the fitted curve at half-maximal effect.
SMILES,Vaccinia Venus,HCV inhibitor,VACV mCherry inh
Cc1cc(Nc2ccc(Cl)cc2)nc(NCc2ccccc2)n1,u,u,11µM*
O=C(O)c1nc2cc(Cl)c(Cl)cc2[nH]c1=O,-8%,x,0%
O=C(CSc1nc(-c2ccc(F)cc2)[nH]c1-c1ccccc1)NCC1CCCO1 (stereo not drawn),-10%,x,-14%
Cc1ccsc1CN1CCc2nnc(CCNC(=O)c3ccc(F)cc3)n2CC1,-18%,x,i
CCCNC(=O)C1CC(c2ccccc2C(F)(F)F)=NO1 (stereo not drawn),-11%,20%,i
Cc1cccc(C(=O)N(Cc2ccco2)Cc2ccccc2F)c1,-5%,x,0%
O=C(c1ccco1)N1CCN(C(=O)C2CCN(S(=O)(=O)c3cnc[nH]3)CC2)CC1,-9%,32µM*,-15%
CCCC1=Nc2cc(C(=O)NC3CCC(C)CC3)ccc2Sc2ccccc21 (stereo not drawn),-21%[7.34 µM],x,-26%[7.34 µM]
NC(=O)c1ccc(NC(=O)C2CCCC2)cc1,-5%,16%,-15%
COCCn1c(C)cc(C(=O)CSc2nc3ccccc3c(=O)[nH]2)c1C,x,8.9µM*,x
COc1ccc(CCNC2CC(=O)N(CCc3ccccc3)C2=O)cc1OC (stereo not drawn),-15%,5%,-19%
c1cncc(-c2nc(NCc3ccc4c(c3)OCO4)c3ccccc3n2)c1,x,11µM*,x
CCOc1ccc(S(=O)(=O)NCCC(=O)NCC(c2ccco2)N2CCCCC2)cc1 (stereo not drawn),x,-1%,x
Nc1ccn(C2OC(COP(=O)(O)O)C(O)C2O)c(=O)n1 (stereo not drawn),u,u,32µM*
CCN(CC(=O)Nc1ccccc1C(F)(F)F)C(=O)c1ccc(-n2nc(C)c(CCC(=O)OC)c2C)cc1,x,-9%,x
COc1cc2nc(N(C)C)nc(NC3CCN(C)CC3)c2cc1OC,u,x,-27%
COc1ccc(-c2noc(C3CCCN(C(=O)c4ccccc4C)C3)n2)cc1 (stereo not drawn),-10%,32µM*,-17%
CC(=O)N1CCCC(N2CCN(c3cccc(C(F)(F)F)c3)CC2)C1 (stereo not drawn),x,12%,x
COC1CCC(OC2CC(C3(C)CCC4(CC(O)C(C)C(C(C)/C=C(\C)C(=O)C(C)CC(C)C(=O)O)O4)O3)OC3(OC(C4OC(O)(CO)C(C)CC4C)CC3C)C2C)OC1C (stereo not drawn),7.9µM*,0.32µM*,6.3µM*
CCN(CC)c1ccc(NC(=O)c2ccccc2Br)cc1S(=O)(=O)Nc1ccccc1OC,-6%,u,-9%
CN(Cc1ccc(Cl)c(Cl)c1)C(C(=O)NCc1ccccc1)c1ccc(C(F)(F)F)cc1 (stereo not drawn),u,x,11µM*
COc1ccc(CCNC2=C(Cl)C(=O)N(CCc3ccccc3)C2=O)cc1OC,-15%,13µM*,-17%
COc1ccccc1N1CCN(c2nc(CNC(=O)c3ccccc3F)nc3ccccc23)CC1,7%,x,-15%
CSc1ccc2cc(CNCc3ccccc3F)c(N3CCCC(CO)C3)nc2c1 (stereo not drawn),-3%,x,-7%
CC1=C(C(=O)Nc2ccccc2C(=O)NC2CCC(C)CC2)SCCO1 (stereo not drawn),x,5%,x
SMILES,Vaccinia Venus,HCV inhibitor,VACV mCherry inh
Cc1nnc(N2CCC(C(=O)NC3CCCCC3)CC2)c2nn(-c3ccccc3)c(C)c12,-9%,x,i
CC[C@]12c3[nH]c4cc(CCC(=O)N(C)C)ccc4c3CCN1C(=O)[C@@H](CC(=O)NCCc1ccccn1)C[C@@H]2C(=O)N1CCN(C(=O)c2ccco2)CC1,3%,-18%[8.37 µM],-3%
COC(=O)c1ccc(/C=C/c2c(-c3ccsc3)oc3ccc(N4CCOCC4)cc23)cc1,-22%,12%,-13%
COc1cc(NS(=O)(=O)c2cc(Br)cc3c2N(C(=O)C2CC2)CC3)cc(OC)c1,u,x,18µM*
Cc1cccc(C)c1NC(=O)CN1CCN(C(=O)CN2C(=O)NC3(CCCCC3C)C2=O)CC1 (stereo not drawn),-15%,-30%,-3%
O=S(=O)(c1ccc(SCCOc2ccccc2Cl)nc1)N1CCCC1,x,13µM*,x
COc1ccc(-n2c(=O)c3sc4ccccc4c3n(CC(=O)NCc3ccccc3)c2=O)cc1,2%,x,-6%
O=C1NCCOC(=O)[C@H](Cc2ccc(F)cc2)C/C=C\C[C@@H]1CC(=O)N(CCO)Cc1ccccc1,-19%,11µM*,-29%
CCOc1ccc(Sc2cc(C(=O)NCc3ccc(F)cc3)c3ccccc3n2)cc1,-26%,x,-21%
N#Cc1cccc2c1-c1ccccc1/C2=N/NC(N)=S,u,13µM*,u
CCOC(=O)c1[nH]c(C)c(C(=O)OCc2ccccc2F)c1C,u,3.2µM*,u
COc1ccc(N2CCN(Cc3nc(N)nc(Nc4ccccc4OC)n3)CC2)cc1,x,-7%,x
COCCCNCCCCOc1ccc(Br)cc1C,-21%,11µM*,-29%
CCCCCn1c(N)c(-c2nc3ccccc3s2)c2c([N+](=O)[O-])nn(CC)c(=O)c21,x,11µM*,x
CC(C)(C)NC(=O)Cn1nnc(-c2ccc(OCc3c(F)cccc3Cl)cc2)n1,-17%,1%,-3%
Cc1noc(C)c1CSCC(=O)Nc1cc(Cl)ccc1N1CCOCC1,-13%,x,-1%
CNC(=S)N1CCN(c2nc(-c3ccc(Cl)cc3)cs2)CC1,-17%,u,u
O=C(C1CC1)N1CCc2cc(Br)cc(S(=O)(=O)N3CCN(c4cccc(C(F)(F)F)c4)CC3)c21,-3%,x,-6%
Cc1ccc(C(=O)Nc2ccc(-c3csc(C)n3)cc2)cc1,-24%,u,-4%
O=C(CSCc1ccccc1)N/N=C/c1ccccc1OCc1ccccc1,-10%,-10%,-6%
CN1C(=O)C(C)(C)c2cc(S(=O)(=O)N3CCC(C(=O)Nc4ccc(Cl)cc4)CC3)ccc21,-14%,3%,-10%
Nc1nc(SCc2ccccc2)c2[nH]cnc2n1,-29%,9%,u
CCCCn1c(=N)n(CCOc2ccccc2OC)c2ccccc21,-20%[7.34 µM],x,-19%[7.34 µM]
CC(=O)N1CC(C)Sc2ccc(S(=O)(=O)NCCc3ccc(C)cc3)cc21 (stereo not drawn),x,11µM*,x
Cc1cccc(NC(=O)CSc2n[nH]c(-c3cccnc3)n2)c1,-3%,3%,-13%
SMILES,Vaccinia Venus,HCV inhibitor,VACV mCherry inh
O=[N+]([O-])c1ccc(N2CCOCC2)cc1SCc1ccco1,-22%,11µM*,i
COC(=O)CNc1nc(-c2cccnc2)nc2ccccc12,-17%,u,-17%
CCC1CCCCN1C(=O)c1nn(-c2ccc(C)cc2)c(=O)c2c1c1ccccc1n2C (stereo not drawn),4%,x,-4%
Cc1nc2ccc(C(=O)N3CCN(c4ccccc4)CC3)cn2c1N(C)C(=O)CCc1ccccc1,6%,x,-20%
CC(C)(O)C(=O)NNC(=S)Nc1cccc(C(F)(F)F)c1,x,13%,x
COc1ccc2sc(-c3ccc(SC)cc3)c(C#CC(C)(C)O)c2c1,u,2.8µM*,u
CC1=C(C(=O)OC2CCCCC2)C(c2ccccc2)NC(=O)N1 (stereo not drawn),-9%,10µM*,i
CCc1ccc(N2CC(C(=O)OCC(=O)c3c(N)n(CC(C)C)c(=O)n(C)c3=O)CC2=O)cc1 (stereo not drawn),8%,13%,-10%
Cc1ccc(CNc2nc(CN3CCN(C=O)CC3)nc3ccccc23)o1,1%,x,-3%
